ALDH1A1 inh: inhibitors of human aldehyde dehydrogenase 1A1; P00352; Purified ALDH1A1, NADH fluorescence, propionaldehyde substrate; Potency, µM (doses to about 75.3 µM), inactives show at the highest dose activity, negative = inhibition, most hits filed as inhibitors; 7.3% of 220,000 active;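 also: plate controls were no enzyme wells and a reference inhibitor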
Target sequence (P00352 whole entry, looked up): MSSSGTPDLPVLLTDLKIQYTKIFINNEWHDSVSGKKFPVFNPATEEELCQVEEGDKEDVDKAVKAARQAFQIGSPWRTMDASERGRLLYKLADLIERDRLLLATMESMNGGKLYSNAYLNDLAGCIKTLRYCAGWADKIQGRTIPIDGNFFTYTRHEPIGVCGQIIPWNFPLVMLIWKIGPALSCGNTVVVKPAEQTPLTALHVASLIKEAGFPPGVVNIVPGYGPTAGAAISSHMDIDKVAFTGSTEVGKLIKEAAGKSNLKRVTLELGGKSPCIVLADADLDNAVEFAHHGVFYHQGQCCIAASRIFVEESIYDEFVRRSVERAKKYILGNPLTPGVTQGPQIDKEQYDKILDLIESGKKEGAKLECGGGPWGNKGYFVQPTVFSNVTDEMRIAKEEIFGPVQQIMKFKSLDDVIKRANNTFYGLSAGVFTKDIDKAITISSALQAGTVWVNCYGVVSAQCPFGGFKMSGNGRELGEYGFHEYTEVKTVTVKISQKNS
HttQ103 aggreg: reduces HttQ103-GFP aggregates in PC12 cells | AID 1688 | 1.1% of 220,000 active | PC12 HttQ103-GFP aggregates, Acumen cytometry, 40 h | Potency, µM (doses to about 46.1 µM), for the others: at the highest dose activity change, negative = inhibition, hits mostly inhibitors; active = well fitted curve in the direction sought with a large enough effect; inconclusive = small, poorly fitted or top-dose-only effect, or another doubt; inactive = no such curve, though single readings can be large; an effect the other way counts as inactive or inconclusive; also: % is scaled to controls: 0 for no effect and ±100 for the full control effect; nearly all actives have a fitted effect of over 60% in size
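PC12 cells with ecdysone-inducible HTT exon1 Q103-GFP, induced by 100 nM tebufenozide, given compounds in a concentration series. GFP aggregates (1–25 um, 6 SD above background) counted in lysates by laser-scanning cytometry, 488 nm excitation.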
HPGD block: inhibitors of human 15-hydroxyprostaglandin dehydrogenase (HPGD); purified HPGD, NADH fluorescence kinetic, PGE2 substrate; Potency, µM, inactives show at the highest dose activity change, negative = inhibition, actives largely listed as inhibitors; 4.3% of 150,000 active; also: % is scaled to controls: 0 for no effect and ±100 for the full control effect
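NADH formation kinetics: reaction with 30 uM PGE2 and 1 mM NAD+ (final), 20 nM enzyme, Tris-HCl pH 8 with Tween 20, after 15 min compound preincubation at room temperature. Fluorescence change, last versus first of five reads.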
LMNA splice mod: LMNA splicing modulation; HeLa LMNA splicing GFP/RFP minigene ratio, 48 h; Potency, µM (doses to about 46.1 µM), inactives show top-dose ratio change, negative = inhibition, most hits filed as inhibitors; 0.01% of 200,000 active; active = well fitted inhibition curve with a large enough effect in the signal ratio, with a control signal flat, not every such curve was filed as active; inconclusive = small, poorly fitted or top-dose-only effect, or effect the other way, or a change in a side signal; the % refers to the signal ratio; also: % is scaled to controls: 0 for no effect and ±100 for the full control effect
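Read-out is the ratio of GFP to DsRed2 object intensity, acquired by 488 nm laser-scanning cytometry on HeLa lamin A-EGFP minigene reporter cells. Compound incubation 48 hrs at 37 °C in Opti-MEM with 2% FBS; DMSO 0.5% final.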
HTT cytoprotect: cytoprotection in Huntington HTT-Q103 PC12 cell model. Potency, µM (top dose mostly 56.4 µM), for the others: cytoprotection (ATP increase), hits mostly activators. PC12 HTT-Q103 induced, cytoprotection, ATP luminescence, 40 h. AID 1471. 0.14% of 230,000 active; active = well fitted curve in the direction sought with a large enough effect; inconclusive = small, poorly fitted or top-dose-only effect, or another doubt; inactive = no such curve, though single readings can be large; an effect the other way counts as inactive or inconclusive; also: % of control where 0% means no effect; nearly all actives have a fitted effect of over 45% in size
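Stable PC12 Q103-GFP cells in serum-supplemented, phenol red-free DMEM; induction by tebufenozide at 100 nM final; compound dose series; cell viability quantified luminescently from ATP.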
KDM4E inh: blocks human JMJD2E demethylase activity; JMJD2E catalytic domain, FDH-coupled NADH fluorescence (FDH is formaldehyde dehydrogenase); Potency, µM (top dose mostly 57.1 µM), for the others: at the top dose activity change, negative = inhibition, usual class: inhibitors; 1.6% of 230,000 active;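 also: 0% = wells with enzyme and -100% = buffer wells without enzyme; nearly all actives have a fitted effect of over 50% in size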
Target sequence (B2RXH2 1-337 limits assumed): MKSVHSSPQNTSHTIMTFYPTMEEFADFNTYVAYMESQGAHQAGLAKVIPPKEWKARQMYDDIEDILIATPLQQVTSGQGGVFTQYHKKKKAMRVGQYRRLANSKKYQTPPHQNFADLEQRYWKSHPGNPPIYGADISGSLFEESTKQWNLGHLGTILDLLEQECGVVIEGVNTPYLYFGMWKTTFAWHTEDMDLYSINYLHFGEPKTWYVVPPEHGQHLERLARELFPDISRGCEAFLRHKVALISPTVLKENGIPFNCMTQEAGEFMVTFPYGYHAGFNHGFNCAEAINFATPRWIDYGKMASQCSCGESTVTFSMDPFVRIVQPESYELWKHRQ
An asterisk follows results filed as active; ? = inconclusive; nt = not tested or not shown; [ ] = dose if it differs, or a comment. This is a sample that favours compounds with a hit; in the whole collection about 9.2% have one here. Unless noted, calls follow the shape of the dose curve; as a rule, active = well fitted inhibition curve with a large enough effect (not every such curve was filed as active); inconclusive = small, poorly fitted or top-dose-only effect, or another doubt; inactive = no such curve, though single readings can be large or run the other way. Potency is read from the fitted curve at half-maximal effect.

SMILES	ALDH1A1 inh	HttQ103 aggreg	HPGD block	LMNA splice mod	HTT cytoprotect	KDM4E inh
CC(C)(C)c1onc(OCP(=O)(O)O)c1C[C@@H](N)C(=O)O	nt	nt	nt	nt	-4.8%[1.9 µM]	nt
CC(/C=N/n1c(-c2ccco2)n[nH]c1=S)=C\c1ccccc1	-4.5%	-8.8%	2.51µM*	2.2%	27.9%[10 µM]	?
COc1cc2cc(C(=O)N3CCN(Cc4ccc5c(c4)OCO5)CC3)c(=O)oc2cc1OC	nt	-17.3%[9.22 µM]	nt	nt	12.3%[10 µM]	?
CCCCCCCCCCS(=O)(=O)N/N=C/c1ccccc1OC	?	?	-15.1%	?	-13.0%[10 µM]	8.7%
COc1cc2c3nnc(-c4ccc(F)cc4)c-3cn(Cc3cccc(F)c3)c2cc1OC	10.9%	10µM*	nt	?	-23.4%	?
COc1ccc(C)c2sc(N3CCN(C(=O)c4ccco4)CC3)nc12	nt	nt	nt	0.2%[46 µM]	nt	nt
Cc1ccc(S(=O)(=O)NCCCNc2ccc([N+](=O)[O-])cc2)cc1	14.1µM*	3.5%[9.22 µM]	nt	1.7%[46 µM]	4.4%[10 µM]	-7.6%
Cc1nn(Cc2c(Cl)cccc2Cl)c(C)c1NC(=O)CCCn1nc(C)c([N+](=O)[O-])c1C	3.55µM*	11.3%	-11.7%	-3.7%	18.0%[10 µM]	3.4%
O=C(c1ccco1)N1CCC2(CCCN(c3ccncc3)C2)CC1	3.55µM*	nt	-2.3%	nt	-23.0%	nt
COC(=O)[C@@]1(Cc2ccc(OC)cc2)[C@H]2c3cc(C(=O)N(C)C)n(CCc4ccc(O)c(OC)c4)c3C[C@H]2CN1C(=O)c1ccccc1	3.6%	nt	-6.9%	nt	9.0%	-7.2%
CN(C(=O)CSc1nc2ccc(NC(=O)c3cccc(F)c3)cc2s1)c1ccccc1	nt	nt	nt	-9.0%[46 µM]	nt	nt
CCOc1ccc(NC(=O)C2CCC(N3C(=O)C4CC=CCC4C3=O)CC2)cc1 (centres undefined)	3.98µM*	2.4%	-18.8%	?	-28.9%	7.1%
N[C@H](C(=O)O)[C@@H]1[C@@H](C(=O)O)C1(F)F	8.4%	nt	-4.6%	nt	?	15.8µM*
COc1ccccc1NS(=O)(=O)c1cccc(C(=O)NN=C2CCCC2)c1	12.6µM*	?	nt	nt	8.7%[10 µM]	?
N=C(N)[C@H](N=Nc1ccccc1)C(N)=O	-8.1%[13.5 µM]	nt	0.3%	nt	9.4%[10 µM]	nt
Cc1ccc(Cn2ccn(Cc3ccccc3C)c(=O)c2=O)cc1	nt	nt	nt	0.6%[46 µM]	nt	nt
O=C(OC1CCOC1=O)c1ccc(Cl)c(S(=O)(=O)N2CCCCC2)c1 (centres undefined)	-2.9%	-3.7%	nt	11.6%[46 µM]	1.1%	-0.8%
COC(=O)C1=C(COc2ccc(C=O)cc2OC)NC(=O)NC1c1cc(C)ccc1C (centres undefined)	6.31µM*	0.8%	-6.3%	-15.8%	24.4%[10 µM]	-6.1%
N=c1ccn(Cc2ccc(Cl)cc2Cl)cc1	15.5%	7.08µM*	-9.0%	?	-38.8%	1.4%
Nc1ccc(N)c(Cl)c1	22.4µM*	nt	?	nt	-60.2%	nt
CCOC(=O)/C=C/C(=O)Nc1cccc([N+](=O)[O-])c1	-0.7%	-2.4%	1.58µM*	?	12.0%[10 µM]	4.0%
Clc1ccccc1C(c1ccccc1)(c1ccccc1)n1ccnc1	-4.4%	?	1.6%	?	-54.9%	-0.8%
Cc1cc(N/N=C/c2ccc(O)cc2O)nc(N2CCOCC2)n1	-8.4%	8.7%[9.22 µM]	nt	nt	6.6%[10 µM]	-2.4%
O=C1C(Cl)=C(Sc2nnc3c4ccccc4c4ccccc4c3n2)C(=O)c2ccccc21	?	nt	?	nt	-24.8%[10 µM]	nt
CCN(CCCCN1C(=O)c2ccccc2C1=O)c1ccc2c(c1)C(=O)N(C)C2=O	?	-17.2%	10µM*	-6.1%	-2.5%	-4.1%
SMILES	ALDH1A1 inh	HttQ103 aggreg	HPGD block	LMNA splice mod	HTT cytoprotect	KDM4E inh
Cc1c(C(=O)Nc2ccccc2-c2ccccc2)cccc1[N+](=O)[O-]	13.7%	4.1%	-15.5%	10.9%	-3.3%	-4.2%
O=C(COc1ccc(Cl)cc1)NCC(=O)N/N=C/c1cccs1	?	9.1%	nt	nt	-43.4%	-3.0%
Fc1cccc(Nc2nc(Cl)nc(Cl)n2)c1	-8.6%	-9.0%[9.22 µM]	nt	-5.6%[46 µM]	4.8%[10 µM]	-5.9%
CCN1C(=O)C(O)(CC(=O)c2ccccn2)c2ccccc21 (centres undefined)	?	10.0%	-3.0%	-5.6%	6.4%	19.0%
CN(C)S(=O)(=O)c1cccc(NC(=S)N/N=C/c2ccc(O)c(O)c2O)c1	nt	-6.7%[9.22 µM]	nt	nt	39.5%[10 µM]	7.94µM*
COc1ccc(C(=O)NCc2nnc(SCC(=O)N3CCc4ccccc43)n2CCc2ccccc2)cc1	0.631µM*	-10.0%	-7.5%	-4.2%	31.0%[10 µM]	8.9%
O=C(NNc1ncc(C(F)(F)F)cc1Cl)c1c(Cl)cccc1Cl	2.6%	-19.3%	-3.6%	?	-70.5%	1.2%
CCN(CCO)c1nc(SC)nc2c1sc1nc(-c3ccco3)c3c(c12)CCC3	2µM*	?	?	?	18.9%	3.55µM*
CCn1c(SCC(=O)N/N=C/c2ccc(C)o2)nnc1-c1ccccc1	11.2µM*	-10.5%	?	-1.9%	-3.5%[10 µM]	6.2%
O=S1(=O)CC=C(CSC(=S)NC2CCS(=O)(=O)C2)C1 (centres undefined)	18.9µM*	nt	nt	-7.8%[46 µM]	nt	-1.5%
CCCCCCN1C=C/C(=C\C=C(C#N)C#N)c2ccccc21	7.8%	?	-3.2%	-0.3%	21.8%[1.9 µM]	3.1%
COc1ccc(Cl)cc1NC(=S)NCCc1ccc(S(N)(=O)=O)cc1	6.31µM*	-13.2%	nt	nt	-22.9%	6.6%
[O-]/[N+](=C\c1ccncc1)c1ccc(Br)cc1	1.12µM*	1.7%	?	-0.4%	-13.7%	-6.3%
CCCCC/C=C\C/C=C\C/C=C\C/C=C\CCCCCC(=O)NC(C)C(=O)O (centres undefined)	2.8%	nt	-6.2%	nt	2.4%	7.0%
CN(C)S(=O)(=O)c1cccc(-n2sc3ccccc3c2=O)c1	0.224µM*	31.5%	nt	7.0%[46 µM]	6.5%[10 µM]	3.55µM*
CCCOc1ccc(N2C(=O)CC(NCCc3ccc(S(N)(=O)=O)cc3)C2=O)cc1 (centres undefined)	7.94µM*	-9.0%	-6.4%	14.2%	-5.1%[10 µM]	2.7%
CC(C)[C@@H]1C(=O)N(S(C)(=O)=O)[C@H]2CCN(C(=O)/C=C\CN3CCCCC3)[C@@H]12	6.2%	nt	5.0%	nt	27.7%	6.4%
COc1ccc(-n2c(Cc3cccn3C)nnc2SCC(=O)Nc2cccc(C)c2C)cc1	14.1µM*	12.6%	-10.8%	-7.6%	-1.2%	-4.0%
Clc1cccc(Nc2ncnc3ccc(Br)cc23)c1	-7.8%	11.2µM*	-25.2%	-12.8%	-52.0%	?
COc1ccccc1NC(CC(=O)c1ccccc1)C(=O)OCC(=O)c1ccc(F)cc1 (centres undefined)	12.6µM*	?	-3.1%	-12.3%	4.5%[10 µM]	-2.6%
Cc1cccc(C(C)C)c1NC(=O)COC(=O)Cc1ccsc1	7.1%	-14.6%	nt	-8.5%	-9.2%[10 µM]	3.5%
c1ccc(-c2nnc(CN3CCCc4ccccc43)o2)cc1	8.91µM*	0.0%	?	-4.1%	-11.5%	?
Cc1nn(C(C)C(=O)NCC2CCCO2)c(C)c1[N+](=O)[O-] (centres undefined)	6.6%	28.3%	nt	2.4%[46 µM]	?	6.8%
